Results as given in PubChem BioAssay (NCI).
About 79,000 compounds went through this panel and 15% of them were active in at least one assay; those are over-represented in the sample as a whole. Rule as the data show it: active = growth inhibition above about 70%; inactive = the rest. Where a SMILES comes first, the peptide text is derived from it. [ ]: non-standard residue; d: D form. The star is where a group is joined. Cbz = O=C(OCc1ccccc1)*; Nva = CCC[CH](N)C(=O)O

Key:
[1] = NCI Yeast Anticancer Drug Screen. Data for the rad50 strain (AID 155);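 also: 0% = growth of vehicle-only cultures of the same strain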; settings: S. cerevisiae rad50 strain growth inhibition; at 50.0 µM; active compounds read high
How it was run: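 Growth of the mutant yeast was measured after compound exposure and referenced to vehicle-treated cultures.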

[2] = NCI Yeast Anticancer Drug Screen. Data for the mec2-1 strain (AID 157); settings: S. cerevisiae mec2-1 strain, at 50.0 µM, active compounds read high
How it was run: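 Test agents were screened against the mec2-1 yeast strain, with defined DNA repair or cell cycle alteration. Growth was scored as inhibition against vehicle-only controls.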

[3] = NCI Yeast Anticancer Drug Screen. Data for the sgs1 mgt1 strain (AID 161);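 also: 0% = growth of cultures given vehicle only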; settings: S. cerevisiae sgs1 mgt1 strain, at 50.0 µM, active compounds read high
How it was run: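 Read-out: growth inhibition vs vehicle controls. Cells: mutant yeast strain deficient in DNA damage repair.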

[4] = NCI Yeast Anticancer Drug Screen. Data for the cln2 rad14 strain (AID 165);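 also: 0% = growth equal to vehicle treated cultures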; settings: S. cerevisiae cln2 rad14 strain, at 50.0 µM, active compounds read high
How it was run: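 Growth of compound-exposed yeast (cln2 rad14 genotype) measured and expressed as inhibition relative to vehicle.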

[5] = NCI Yeast Anticancer Drug Screen. Data for the bub3 strain (AID 167); settings: S. cerevisiae bub3 mutant strain, at 50.0 µM, active compounds read high
How it was run: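 Whole-cell yeast assay. The mutant strain was incubated with compounds, and growth inhibition was determined by comparison with vehicle-treated cells.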

[6] = NCI Yeast Anticancer Drug Screen. Data for the mlh1 rad18 strain (AID 175); settings: S. cerevisiae mlh1 rad18 strain growth inhibition; at 50.0 µM; active compounds read high
How it was run: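 In this whole-cell yeast screen, a strain with altered DNA damage repair is challenged with compound, and its growth is measured against matched vehicle-treated controls.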

Measured: growth inhibition

CC1=NC(=O)CNN1C1=NNC2(C(=O)N1)c1ccccc1-c1ccccc12
inactive: [1] -11.1% | [2] -7.3% | [3] -15.2% | [4] 0.85% | [5] -7.3% | [6] -25.1%

CC1CCOC(c2ccc(C(C)C)cc2)O1 (configuration not stated)
inactive: [1] 8.4% | [2] -2.4% | [3] 2.9% | [4] -9.9% | [5] 9.45% | [6] -0.15%

C1CC2CC1C13OC1C1(CC1)C1OC213 (configuration not stated)
inactive: [1] -4.5% | [2] 11.6% | [3] -40.5% | [4] -28.4% | [5] -20.2% | [6] -45.5%

OCC(O)C(O)C(O)C(O)C(O)[C@@H](O)c1nc2ccccc2[nH]1 (some centres not stated)
inactive: [1] -9.2% | [2] -5.4% | [3] -12.3% | [4] -16.9% | [5] 50.1% | [6] 6.6%

CCCC(NC(=O)OCc1ccccc1)C(=O)NC(Cc1ccccc1)C(N)=O (configuration not stated) (Cbz-[Nva]-Phe-NH2; configuration not given here)
inactive: [1] -6% | [2] -0.9% | [3] -3.45% | [4] -34.2% | [5] -5.5% | [6] 0.45%

CCOC(=O)C(C)Sc1ncnc2nc[nH]c12 (configuration not stated)
inactive: [1] -12.8% | [2] 4.4% | [3] -3.15% | [4] 20.9% | [5] 18% | [6] -0.9%

CCCCNC(=O)OCc1cnc(C)n1Cc1ccccc1
inactive: [1] 2.8% | [2] -0.3% | [3] 6% | [4] 4.95% | [5] 4.1% | [6] 10.2%

C/C(=N/N(C)c1ccccc1)C(C)C
inactive: [1] 14.5% | [2] -6.75% | [3] 3.45% | [4] 1.6% | [5] 24.4% | [6] 10.7%

O=Cc1c(O)ccc2ccc3ccccc3c12
inactive: [1] 16.1% | [2] 7.25% | [3] 10.1% | [4] -32.7% | [5] -7.7% | [6] 16.4%

CS(=O)(=O)c1c(N)c2nc(Cl)cn2c2nc3ccccc3nc12
inactive: [1] -11.4% | [2] -2.1% | [3] -10.3% | [4] -9.15% | [5] -27.1% | [6] -16.5%

CCCCOC(=O)Nc1ccccc1OCC
inactive: [1] 6.7% | [2] -19.8% | [3] -0.35% | [4] -48.4% | [5] -20.5% | [6] -11.2%

CCCCCC/C(CC(=O)CCC(=O)NCCc1ccccc1)=N\NC(=O)c1ccc2ccccc2c1O
inactive: [1] 25% | [2] 20.2% | [3] 32.6% | [4] -49.2% | [5] 2.5% | [6] 45.5%

CC(=O)Nc1cc([N+](=O)[O-])c2[nH]c(=O)c3ccccc3c2c1
inactive: [1] -7.7% | [2] -6.7% | [3] -12.4% | [4] -9.45% | [5] -3.2% | [6] -0.15%

COCCOC(=O)c1ccccc1C
inactive: [1] 8.7% | [2] 2.35% | [3] 0.3% | [4] -27.6% | [5] 11.8% | [6] 0.55%

C1=NCCCCCCCN=Cc2ccccc2NCCNc2ccccc21
inactive: [1] 29.1% | [2] 23.8% | [3] 20.4% | [4] 32.4% | [5] 38.3% | [6] 44.6%

Cc1ccc(NC(=O)Oc2ccc(Br)cc2Br)c([N+](=O)[O-])c1
inactive: [1] 9.3% | [2] -1.5% | [3] 13.7% | [4] 11.2% | [5] 4.55% | [6] -6.9%

CCOC(=O)CC1(C)NC(=O)NC1=O (configuration not stated)
inactive: [1] 4.35% | [2] 6.65% | [3] 8.45% | [4] -31.8% | [5] -4.4% | [6] 1%

CCCCN(CCCC)C(C)=O
inactive: [1] -45.1% | [2] -4.85% | [3] 17.1% | [4] -35% | [5] 5.15% | [6] -8.2%

CC(=O)OCC12CC(c3ccoc3)OC3CCC4C(=O)OC(CC1C)C4(C)C32 (configuration not stated)
inactive: [1] -19.4% | [2] -29.4% | [3] -18.6% | [4] 4.3% | [5] -23.9% | [6] -22.8%

CCCCCCCC/C=C\CCCCCCCC(=O)OCC1CCCO1 (configuration not stated)
inactive: [1] -6.8% | [2] 4.7% | [3] -26.6% | [4] 69.2% | [5] 33.6% | [6] 4.45%

CCC(c1ccc(O)cc1)c1cc2c(cc1OCC(=O)OC)OCO2 (configuration not stated)
inactive: [1] -5.1% | [2] -9.3% | [3] -4.65% | [4] -6.75% | [5] 0.65% | [6] 10.2%

[O-][n+]1c2ccccc2nn1-c1ccccc1
inactive: [1] -9.1% | [2] -4.25% | [3] -2.65% | [4] -21.4% | [5] -7.2% | [6] -13.8%

COc1ccc(-c2oc(/C=N/NC(N)=S)c([N+](=O)[O-])c2-c2ccc(OC)c(OC)c2)cc1OC
inactive: [1] 44.6% | [2] 22.8% | [3] 44% | [4] 24.4% | [5] 28.9% | [6] 34.6%

COc1ccc2c(c1)CCC(OS(=O)(=O)CC13CCC(CC1=O)C3(C)C)C2=O (configuration not stated)
inactive: [1] -9.15% | [2] 5% | [3] -15.2% | [4] -10.7% | [5] -21.9% | [6] -0.45%

CCOc1ccccc1Nc1nc(C)c(C(=O)CC(=O)C(=O)Nc2ccccc2)s1
inactive: [1] 45.9% | [2] 5.4% | [3] 28.2% | [4] 9.45% | [5] 29.9% | [6] 12.9%

O=S(=O)(c1ccccc1)n1c2c(c3ccccc31)Cc1ccccc1-2
inactive: [1] -3.75% | [2] 0.75% | [3] -16.9% | [4] -8.4% | [5] -2.1% | [6] -6.55%

CCN(CC)CCSc1nnc(-c2cc(OC)c(OC)c(OC)c2)o1
inactive: [1] 32.5% | [2] 1.1% | [3] -21.1% | [4] 14.8% | [5] 4.2% | [6] -9.85%

C=CCC1=C(C)C(OC(=O)/C=C/c2ccco2)CC1=O (configuration not stated)
inactive: [1] 10.3% | [2] -5.2% | [3] 8.6% | [4] -5.5% | [5] 30.3% | [6] -0.2%

CC(=O)CC(=O)Nc1ccccc1C
inactive: [1] -5.2% | [2] 5.95% | [3] 2.4% | [4] -27.4% | [5] -11.2% | [6] -22.7%

CC(=O)OCCOc1ccc(C(C)(C)C)cc1
inactive: [1] 45% | [2] -18.4% | [3] 9.25% | [4] 32.5% | [5] 11.8% | [6] 15.2%

CCc1nc2c(c(=O)[nH]1)C(c1ccc(Cl)cc1)C(C)(C)O2 (configuration not stated)
inactive: [1] -1.2% | [2] -22.6% | [3] -17.4% | [4] 4.45% | [5] 1.1% | [6] -7.4%

CCC(O)C(C)[N+](=O)[O-] (configuration not stated)
inactive: [1] 28% | [2] -1.85% | [3] 7.45% | [4] 6% | [5] 1.75% | [6] 3.75%

CN(C)C(=S)c1cccc2ccccc12
inactive: [1] 5.1% | [2] -10.5% | [3] -1.95% | [4] -31.4% | [5] -27.2% | [6] -8.45%

CCO/C(C)=N/n1c(C)nc2[nH]ncc2c1=O
inactive: [1] 1.55% | [2] -10.8% | [3] 5.55% | [4] -6.45% | [5] 11.7% | [6] 17.9%

Cc1cccc(C(O)(c2cccc(C)c2)C2(O)CCCCC2)c1
inactive: [1] -9.45% | [2] -0.45% | [3] -0.9% | [4] 21.2% | [5] 1% | [6] 6.9%

O=P(O)(O)OP(=O)(O)OCC1OC(n2cnc3c(=S)nc[nH]c32)C(O)C1O (configuration not stated)
inactive: [1] -2.65% | [2] 3.5% | [3] -5% | [4] -9.2% | [5] 3.55% | [6] 2.85%

COc1nc(OC)c2cnn(-c3ccc(Cl)cc3)c2n1
inactive: [1] -10.5% | [2] -4.6% | [3] -6.45% | [4] -3% | [5] 3.7% | [6] -7.35%

COC1OC2COC(c3ccccc3)OC2C(OS(=O)(=O)c2ccc(Br)cc2)C1OS(=O)(=O)c1ccc(Br)cc1 (configuration not stated)
inactive: [1] -10.5% | [2] 13.7% | [3] -1.3% | [4] -14.7% | [5] -11.8% | [6] 21.6%

Cn1c(-c2ccccc2)nc(-c2ccccc2)[n+]1[O-]
inactive: [1] 8.75% | [2] -0.55% | [3] 1.85% | [4] 9.8% | [5] 0.6% | [6] 28.6%

c1ccc(CCCOCCCc2ccccc2)cc1
inactive: [1] 24.9% | [2] 14.8% | [3] 9.15% | [4] 7.4% | [5] 51.2% | [6] 22.4%

CC(O)(C(=O)c1ccccc1)c1ccccc1 (configuration not stated)
inactive: [1] -16.4% | [2] -25.1% | [3] -16.4% | [4] -8.15% | [5] -18.4% | [6] 0.6%

N#Cc1ccc(-c2nc3ccc(Cl)cc3[nH]2)cc1
inactive: [1] -47.9% | [2] -31% | [3] -13.7% | [4] 6.7% | [5] -30.9% | [6] -21.9%
